Assay outcomes from PubChem.
CYP2C9 activ = increases human cytochrome P450 2C9 activity; 96,000 tested, 1.4% active; activation factor at 5 µM; recombinant CYP2C9, luciferin-H conversion, luminescence; active compounds read high; factor 1 = untreated enzyme, 0 = blocked; AID 1024;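 active = activation factor of 2 or more for CYP2C9 at a 5 µM dose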
CYP2C9 inhib = human CYP2C9 inhibition; 96,000 tested, 20% active; inhibition, % at 5 µM; P11712; CYP2C9 Supersomes, luciferin-H conversion, luminescence; AID 777;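 active = blocking of liver enzyme CYP2C9 beyond about 50% at 5 µM, limit read from the data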
CYP2C19 inh = inhibitors of human CYP2C19. P33261. CYP2C19 Supersomes, luciferin-H EGE luminescence, 30 min. 96,000 tested, 21% active. inhibition, % at 5 µM. AID 778;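 active = CYP2C19 inhibition above a set limit at 5 µM in the primary screen, cut at about 50% in these data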
CYP2C19 activ = increases human CYP2C19 enzyme activity | P33261 | recombinant CYP2C19, luciferin-H EGE luminescence; active compounds read high; 0 = fully inhibited enzyme, 1 = untreated enzyme | activation factor at 5 µM | 96,000 tested, under 10 active | AID 1025;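 active = activation factor of at least 2 at 5 µM in the primary screen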
PLAP activator = activates human placental alkaline phosphatase. P05187. purified PLAP enzyme, luminescent substrate read-out; active compounds read high. activation fold at 20 µM. 96,000 tested, 1.2% active; in the data active = activation fold above about 2
Target sequence (P05187 whole entry, looked up): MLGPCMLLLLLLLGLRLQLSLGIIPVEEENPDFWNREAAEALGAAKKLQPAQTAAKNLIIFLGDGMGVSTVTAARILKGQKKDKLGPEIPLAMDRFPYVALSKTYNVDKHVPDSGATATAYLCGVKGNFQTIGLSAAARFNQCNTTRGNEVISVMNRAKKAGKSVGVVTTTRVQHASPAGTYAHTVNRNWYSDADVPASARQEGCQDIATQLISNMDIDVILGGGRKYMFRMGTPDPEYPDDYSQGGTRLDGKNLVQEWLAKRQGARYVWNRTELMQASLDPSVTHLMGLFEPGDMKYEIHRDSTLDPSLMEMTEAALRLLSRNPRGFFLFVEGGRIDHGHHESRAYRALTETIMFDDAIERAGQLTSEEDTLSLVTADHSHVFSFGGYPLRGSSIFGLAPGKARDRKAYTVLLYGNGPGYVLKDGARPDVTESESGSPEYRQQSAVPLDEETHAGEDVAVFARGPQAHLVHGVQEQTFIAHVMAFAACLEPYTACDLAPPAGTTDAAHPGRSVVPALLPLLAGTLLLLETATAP
Numbers stand for hits. Rows were chosen to be rich in hits. Some 31% of all compounds tested hit in one or more screens of this group.

Results for CCCCNC(=O)CN1CCC2(O)CCCCC2C1c1ccccc1OC (centres undefined) ?
CYP2C9 activ: inactive; CYP2C9 inhib: inactive; CYP2C19 inh: inactive; CYP2C19 activ: inactive; PLAP activator: inactive

What do the screens show for `O=C(Cn1c(=O)oc2cc(S(=O)(=O)N3CCCC3)ccc21)Nc1ccc(C(F)(F)F)cc1`?
CYP2C9 activ: inactive; CYP2C9 inhib: inactive; CYP2C19 inh: inactive; CYP2C19 activ: inactive; PLAP activator: inactive

How did CCc1ccc(S(=O)(=O)Nc2c(C)nn(C)c2C)cc1 do in these assays?
CYP2C9 activ: inactive; CYP2C9 inhib: inactive; CYP2C19 inh: 84; CYP2C19 activ: inactive; PLAP activator: inactive

What do the screens show for `O=C(O)CCc1ccc(-c2ccccc2)n1CC(=O)O`?
CYP2C9 activ: inactive; CYP2C9 inhib: inactive; CYP2C19 inh: inactive; CYP2C19 activ: inactive; PLAP activator: inactive

How did CC1CCC(NC(=O)C2CCN(C(=O)NC3CCCCC3)CC2)CC1 (centres undefined) do in these assays?
CYP2C9 activ: inactive; CYP2C9 inhib: inactive; CYP2C19 inh: inactive; CYP2C19 activ: inactive; PLAP activator: inactive

How did O=C(c1ccc(Cn2cc(Cl)cn2)o1)N1CCN(Cc2ccc3c(c2)OCO3)CC1 do in these assays?
CYP2C9 activ: inactive; CYP2C9 inhib: inactive; CYP2C19 inh: inactive; CYP2C19 activ: inactive; PLAP activator: inactive

Results for O=C(O)c1cccc(CSc2nnc(-c3ccco3)o2)c1 ?
CYP2C9 activ: inactive; CYP2C9 inhib: inactive; CYP2C19 inh: inactive; CYP2C19 activ: inactive; PLAP activator: inactive

How did COC(=O)c1ccc(NC(=O)Cc2ccccc2)cc1 do in these assays?
CYP2C9 activ: inactive; CYP2C9 inhib: 70; CYP2C19 inh: 83; CYP2C19 activ: inactive; PLAP activator: inactive

What do the screens show for `Cc1ccc2[nH]c(=O)c(CN(Cc3cccs3)Cc3nnnn3Cc3ccccc3)cc2c1`?
CYP2C9 activ: inactive; CYP2C9 inhib: 60; CYP2C19 inh: 93; CYP2C19 activ: inactive; PLAP activator: inactive

How did CC(C)(C)c1ccc(OCc2ccc(C(=O)N/N=C/c3ccc([N+](=O)[O-])cc3)o2)cc1 do in these assays?
CYP2C9 activ: inactive; CYP2C9 inhib: inactive; CYP2C19 inh: inactive; CYP2C19 activ: inactive; PLAP activator: inactive

How did CCCC(c1nnnn1C1CCCC1)N1CCN(c2ccccc2F)CC1 (centres undefined) do in these assays?
CYP2C9 activ: inactive; CYP2C9 inhib: 97.2; CYP2C19 inh: 79.5; CYP2C19 activ: inactive; PLAP activator: inactive

What do the screens show for `CCOC(=O)C(NC(=O)c1ccc(Cl)cc1Cl)(Nc1ccc(C)cc1)C(F)(F)F` (centres undefined)?
CYP2C9 activ: inactive; CYP2C9 inhib: inactive; CYP2C19 inh: 91; CYP2C19 activ: inactive; PLAP activator: inactive

How did CCOC(=O)c1c(C=O)c(C)n(Cc2ccc(C)cc2)c1C do in these assays?
CYP2C9 activ: inactive; CYP2C9 inhib: 96; CYP2C19 inh: 76; CYP2C19 activ: inactive; PLAP activator: inactive

How did COc1ccc(S(=O)(=O)N2CCCC(C(=O)NCc3ccco3)C2)cc1Cl (centres undefined) do in these assays?
CYP2C9 activ: inactive; CYP2C9 inhib: inactive; CYP2C19 inh: inactive; CYP2C19 activ: inactive; PLAP activator: inactive

Results for CCCCN(CCCNC(=O)c1c(C)cc(=O)oc1C)c1ccccc1 ?
CYP2C9 activ: inactive; CYP2C9 inhib: 90.5; CYP2C19 inh: 51.1; CYP2C19 activ: inactive; PLAP activator: inactive

What do the screens show for `Cc1c(C(C)NC(=O)Nc2ccc(F)cc2F)cnn1C` (centres undefined)?
CYP2C9 activ: inactive; CYP2C9 inhib: inactive; CYP2C19 inh: inactive; CYP2C19 activ: inactive; PLAP activator: inactive

What do the screens show for `O=S(=O)(c1cnc[nH]1)N1CCc2ccccc21`?
CYP2C9 activ: inactive; CYP2C9 inhib: 100; CYP2C19 inh: 98; CYP2C19 activ: inactive; PLAP activator: inactive

How did Cc1ccc(SC/C(O)=C(\C#N)c2nc3ccccc3n2C)cc1 do in these assays?
CYP2C9 activ: inactive; CYP2C9 inhib: 50; CYP2C19 inh: inactive; CYP2C19 activ: inactive; PLAP activator: inactive

Results for COC(=O)/C(=C\Nc1ccccc1N)c1ncc(C(F)(F)F)cc1Cl ?
CYP2C9 activ: inactive; CYP2C9 inhib: inactive; CYP2C19 inh: inactive; CYP2C19 activ: inactive; PLAP activator: inactive

How did O=C(N/N=C/c1ccc(OC(=O)c2ccccc2)cc1)c1ccc(CN2CCOCC2)cc1 do in these assays?
CYP2C9 activ: inactive; CYP2C9 inhib: 58.9; CYP2C19 inh: inactive; CYP2C19 activ: inactive; PLAP activator: inactive

Results for COC(=O)C1=C(C)N(c2cccc(Cl)c2)C(=O)C1 ?
CYP2C9 activ: inactive; CYP2C9 inhib: inactive; CYP2C19 inh: 64; CYP2C19 activ: inactive; PLAP activator: inactive

How did CCN1c2ccccc2NC2C1C(C(C)=O)C(=O)N2c1ccc(Cl)cc1 (centres undefined) do in these assays?
CYP2C9 activ: inactive; CYP2C9 inhib: 79; CYP2C19 inh: 92; CYP2C19 activ: inactive; PLAP activator: inactive

How did O=C(CSc1ccc(Cl)cc1)N1CCC(c2nc3ccccc3s2)CC1 do in these assays?
CYP2C9 activ: inactive; CYP2C9 inhib: 54; CYP2C19 inh: inactive; CYP2C19 activ: inactive; PLAP activator: inactive

Results for COc1cc(C2C3C(=O)N(c4ccc(F)cc4)C(=O)C3ON2c2ccccc2)ccc1O (centres undefined) ?
CYP2C9 activ: inactive; CYP2C9 inhib: 53; CYP2C19 inh: inactive; CYP2C19 activ: inactive; PLAP activator: inactive

How did COC(=O)c1[nH]c2ccc(F)cc2c1NC(=O)C1=COCCO1 do in these assays?
CYP2C9 activ: inactive; CYP2C9 inhib: inactive; CYP2C19 inh: inactive; CYP2C19 activ: inactive; PLAP activator: inactive

How did CCN(CC)CCNc1nc2ccccc2n1C do in these assays?
CYP2C9 activ: inactive; CYP2C9 inhib: inactive; CYP2C19 inh: inactive; CYP2C19 activ: inactive; PLAP activator: inactive

Results for Cn1cc(C(c2ccccn2)c2cn(C)c3ccccc23)c2ccccc21 ?
CYP2C9 activ: inactive; CYP2C9 inhib: 96; CYP2C19 inh: inactive; CYP2C19 activ: inactive; PLAP activator: inactive

What do the screens show for `CCOC(=O)N1CCC(Nc2c(NCCCOC)c(=O)c2=O)CC1`?
CYP2C9 activ: inactive; CYP2C9 inhib: inactive; CYP2C19 inh: inactive; CYP2C19 activ: inactive; PLAP activator: inactive

Results for Cc1ccc(-c2nnc(SCC(=O)Nc3ccccc3F)o2)cc1 ?
CYP2C9 activ: inactive; CYP2C9 inhib: inactive; CYP2C19 inh: inactive; CYP2C19 activ: inactive; PLAP activator: inactive

How did O=C(CN1C(=O)COc2ccccc21)N(Cc1cccnc1)Cc1ccccc1F do in these assays?
CYP2C9 activ: inactive; CYP2C9 inhib: 54; CYP2C19 inh: inactive; CYP2C19 activ: inactive; PLAP activator: inactive

Results for CCCCOc1ncnc2c1[nH]c1ccc(F)cc12 ?
CYP2C9 activ: inactive; CYP2C9 inhib: inactive; CYP2C19 inh: inactive; CYP2C19 activ: inactive; PLAP activator: inactive
